Assay results as given in PubChem BioAssay AID1851 (National Center for Advancing Translational Sciences (NCATS), 2009).
Values joined by “and” are separate entries in the source; they are usually repeats but may differ in a detail not shown here. Identical values can stand only once. The campaign covered roughly 16,000 compounds. About 5,100 (32%) were called active. Not shown: some 25% with an inconclusive outcome. The list shows a part of the results. Values without a mark were called inactive. Calls come from the whole dose curve; as a rule, active = well fitted curve in the direction sought with a large enough effect; inconclusive = small, poorly fitted or top-dose-only effect, or effect the other way; inactive = no such curve, though single readings can be large or run the other way.

What follows are molecules tested against Cytochrome P450 3A4 (Homo sapiens) (UniProt P08684) (assay: Cytochrome panel assay with activity outcomes). Settings: recombinant CYP, pro-luciferin dealkylation, luminescence, p450-cyp3a4; series mostly up to 57.1 µM; activity, negative = inhibition: at the top concentration.
Sequence of Cytochrome P450 3A4 (Homo sapiens) (P08684 whole entry, looked up): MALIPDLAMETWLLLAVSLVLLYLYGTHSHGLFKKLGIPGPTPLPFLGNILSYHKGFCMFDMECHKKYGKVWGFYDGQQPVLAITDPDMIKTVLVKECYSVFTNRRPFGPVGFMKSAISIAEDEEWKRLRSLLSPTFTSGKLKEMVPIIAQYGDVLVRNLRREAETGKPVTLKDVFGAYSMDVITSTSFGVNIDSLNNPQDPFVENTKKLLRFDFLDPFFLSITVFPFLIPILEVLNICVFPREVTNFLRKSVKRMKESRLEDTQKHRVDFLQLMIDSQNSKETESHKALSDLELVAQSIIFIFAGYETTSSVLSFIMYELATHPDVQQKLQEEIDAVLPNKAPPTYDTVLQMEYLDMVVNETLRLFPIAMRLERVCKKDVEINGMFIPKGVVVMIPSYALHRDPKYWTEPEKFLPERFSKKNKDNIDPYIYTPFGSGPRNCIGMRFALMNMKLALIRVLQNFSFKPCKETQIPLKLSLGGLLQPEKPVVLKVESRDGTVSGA
% is set by controls: 0 for no effect and ±100 for the full control effect.

Compound | activity, negative = inhibition | AC50
CCCOc1ccc(-c2nc(N)n[nH]2)cc1 | 8.08% [at 11.4 µM] | 
CCS(=O)(=O)c1ccc(C(=O)Nc2ccccc2)c(Cl)c1Cl |  | 5.01 µM (active)
Cc1cc(C(=O)OC2CCOC2=O)c2ccccc2n1 (configuration not stated) | -7.34% [at 11.4 µM] | 
Cc1cc(NC(=O)c2ccccc2Cl)no1 | -14.3% | 
Cc1c(C#N)c(=O)oc2ccc3ccccc3c12 |  | 3.55 µM (active)
C[N+]1(C)CCc2cc3c(cc2[C@@H]1[C@@H]1C(=O)Oc2c1ccc1c2OCO1)OCO3 |  | 12.6 µM (active) and 15.8 µM (active)
CCS(=O)(=O)N1CCC(C(=O)NCc2ccccc2OC)CC1 | 4.92% [at 11.4 µM] | 
OCCSCc1cc(Cl)cc(Cl)c1O | -27.9% [at 11.4 µM] | 
CCOc1ccc(-c2cc(CCCC(=O)Nc3cc(OC)ccc3OC)no2)cc1 |  | 3.55 µM (active)
O=C(COC(=O)c1cccnc1Cl)c1ccccc1 | -13.3% | 
CC1=C(C(=O)Nc2ccccc2F)C(c2ccsc2)C2=C(CC(c3ccccc3)CC2=O)N1 (configuration not stated) |  | 3.55 µM (active)
O=C(NCCc1ccc(O)cc1)c1ccc(Cl)cc1 | 1.62% [at 2.29 µM] | 
Cc1cccc(CNc2cc(-c3cccc(NS(C)(=O)=O)c3)ncn2)c1 |  | 2 µM (active)
Cn1c(=O)c2[nH]c(CCCCc3nc4ccccc4[nH]3)nc2n(C)c1=O | -19% [at 11.4 µM] | 
O=C(O)CCCSc1ccccc1 | 5.11% [at 11.4 µM] | 
O=C1CC(c2ccccc2)Cc2nc(N3CCc4ccccc4C3)ncc21 (configuration not stated) | 2.14% [at 2.29 µM] | 
CN(C)C(=O)CN(c1ccc2c(c1)OCO2)S(C)(=O)=O |  | 25.1 µM (active)
CO[C@@H]1COC(=O)CCC[C@@H](C)[C@H](OC)COC(=O)CCC[C@H]1C | -19.8% [at 11.4 µM] | 
CC(=O)CCCCn1c(=O)c2c(ncn2C)n(C)c1=O | -0.936% [at 25.6 µM] | 
C=CCSc1ncccc1C(=O)NCc1ccc(C)cc1 |  | 11.2 µM (active)
COC(=O)C/C=C\[C@@H](C)[C@@H]1C=C[C@H](OC(C)=O)[C@H](COC(C)=O)O1 | -23.4% [at 11.4 µM] | 
O=C(O)c1nn(-c2ccccc2)nc1-c1nn(-c2ccccc2)nc1C(=O)O | 11.6% | 
COc1cc2c(cc1OC)/C(=C/C(=O)N1CCOCC1)NC(C)(C)C2 | 9.97% | 
O=C1C2Sc3[nH]c(=O)sc3C(c3ccccc3)C2C(=O)N1c1ccccc1 (configuration not stated) |  | 7.94 µM (active)

Compound | activity, negative = inhibition | AC50
CO[C@H]1COC(=O)[C@H]2CCCN2C(=O)[C@@H](C)COC(=O)C/C=C\[C@@H]1C | -39.8% [at 11.4 µM] | 
O=C(Nc1ccc2c(c1)OCCO2)c1cc2sccc2n1Cc1ccccc1 |  | 6.31 µM (active)
COC(=O)Cn1nc(-c2ccccc2)n(-c2ccccc2)c1=S | 14.3% | 
Cc1cc(C)c(Cn2cnc(-c3ccc([N+](=O)[O-])cc3)c2)c(C)c1 |  | 7.94 µM (active)
CCCCOC(=O)c1cc2c(cn1)[nH]c1ccccc12 |  | 25.1 µM (active)
O=C(/C(=C/c1ccc(Cl)cc1)c1nc2ccccc2[nH]1)c1ccccc1 |  | 3.55 µM (active)
N[C@@H]1[C@@H]2[C@@H]3C[C@H]4N(CC[C@@]14C(=O)C(=O)O)CC3=CCO[C@@H]2CC(=O)O | -11.7% [at 11.4 µM] | 
Cc1ccc(/C=C/C(=O)NC(=S)Nc2ccccc2C(=O)NC2CCCCC2)cc1 |  | 8.91 µM (active)
Clc1ccc2c(c1)N(CCCN1CCCC13CCCCC3)c1ccccc1S2 | -16.3% [at 11.4 µM] | 
CCN1CCCC1CNC(=O)CCNC(=O)c1cc(OC)c(OC)c(OC)c1 (configuration not stated) |  | inactive
Cc1nc(SCC(=O)Nc2ccc(N3CCOCC3)cc2)nc(C)c1C |  | 14.1 µM (active)
COC(=O)[C@@]1(Cc2ccccc2)[C@H]2c3cc(C(=O)N4CCCC4)n(Cc4cc(F)cc5c4OCOC5)c3C[C@H]2CN1C(=O)c1ccccc1 |  | 3.98 µM (active)
Nc1nc(-c2ccccc2)c(-c2ccccc2)s1 | -8.94% [at 2.29 µM] | 
C[C@H]1C[C@H]2[C@H]3CCC4=CC(=O)C=C[C@@]4(C)[C@]3(F)[C@H](O)C[C@]2(C)[C@@]1(O)C(=O)COP(=O)(O)O | 7.91% [at 11.4 µM] | 
COC(=O)[C@@H]1O[C@@H](SCCN)[C@@H](O)[C@H](O)[C@H]1O | -3.54% [at 11.4 µM] | 
COc1ncc2ncc(=O)n(Cc3ccc(F)cc3)c2n1 |  | 10 µM (active)
CCSc1nnc(NC(=O)Cc2ccc(OC)c(OC)c2)s1 | -2.65% [at 2.29 µM] | 
CCn1c(=O)cc(SCC(=O)N2CCN(C(=O)c3ccco3)CC2)c2ccccc21 |  | 7.08 µM (active)
COc1cc2c3cc1Oc1cc(ccc1O)C[C@@H]1c4c(cc(OC)c(O)c4Oc4ccc(cc4)C[C@H]3[N+](C)(C)CC2)CC[N+]1(C)C | 0.655% [at 11.4 µM] | 
CN[C@@H]1[C@H](O[C@H]2[C@@H](O[C@@H]3[C@@H](O)[C@@H](O)[C@@H](N=C(N)N)[C@@H](O)[C@@H]3N=C(N)N)O[C@@H](C)[C@]2(O)CO)O[C@H](CO)[C@@H](O)[C@@H]1O | -18.2% [at 25.6 µM] | 
O=C(O)CC[C@@H](C(=O)O)N1C(=O)[C@@H]2[C@@H]3CC[C@H](C3)[C@@H]2C1=O | -4.14% [at 11.4 µM] | 
CC(C)[C@]1(Cl)CC[C@@H]2[C@]3(C)CCC[C@@](C)(C(=O)O)[C@H]3C[C@H](Cl)[C@@]2(Cl)[C@H]1Cl | -26.1% [at 11.4 µM] | 
COc1cccc(Cn2c(=O)c(-c3ccccc3)nc3cnc(N4CCNCC4)nc32)c1 |  | 20 µM (active)
